The nature of this test: chemical genetic growth profiling, strain panel (AID 1159580).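 Further: tested at 20 µM; growth read once vehicle control cultures reached saturation at 30 °C; 1 = growth at the plate median or of vehicle wells; lower values mean less growth of the strain.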 The following applies: growth OD.
The mark [1] stands for this setting: S. cerevisiae deletion strains, locus YGR078C, strain PAC10, hits give low values.
The mark [2] stands for this setting: S. cerevisiae deletion strains, locus YJR075W, strain HOC1, hits give low values.
Setting [3] is: S. cerevisiae deletion strains, locus YMR307W, strain GAS1, hits give low values.
Where [4] appears, read: S. cerevisiae deletion strains, locus YNL322C, strain KRE1, hits give low values.
Where [5] appears, read: S. cerevisiae deletion strains, locus YPL055C, strain LGE1, hits give low values.
Where [6] appears, read: S. cerevisiae deletion strains, locus YPL241C, strain CIN2, hits give low values.

The whole screen tested about 5,500 compounds, of which about 2,000 (36%) were called active. Not shown: some 18% with an inconclusive outcome. Some of the results follow. A number with no mark means an inactive call. No stated cut-off is given here; in the data, active means normalized growth mostly below about 0.91 (no sharp cut-off); inconclusive means no clear call, values can overlap the other calls; inactive means mostly above about 0.92.

`S=C(S)OC1CC2CC1C1CCCC21` (centres undefined): the normalized growth reads like this: (S. cerevisiae deletion strains, locus YAL040C, strain CLN3, hits give low values) 1; (S. cerevisiae deletion strains, locus YCL061C, strain MRC1 (second series), hits give low values) 1.01; (S. cerevisiae deletion strains, locus YDR363W, strain ESC2, hits give low values) 1.02; (S. cerevisiae deletion strains, locus YER002W, strain NOP16, hits give low values) 1.01; under setting [1], 1; under setting [2], 1. The normalized growth reads like this: under setting [3], 1.01; (S. cerevisiae deletion strains, locus YNL128W, strain TEP1, hits give low values) 1.01; (S. cerevisiae deletion strains, locus YNL175C, strain NOP13, hits give low values) 1.02; (S. cerevisiae deletion strains, locus YNL197C, strain WHI3, hits give low values) 1.03; (S. cerevisiae deletion strains, locus YNL224C, strain SQS1, hits give low values) 1.06; under setting [4], 1.01. For the same compound, the normalized growth by setting is: (S. cerevisiae deletion strains, locus YOR083W, strain WHI5 (second series), hits give low values) 1; under setting [5], 0.943; under setting [6], 1.01.
`CC12CCC3C(CC[C@H]4CC5(CCC34C)OCCO5)C1CCC2O` (some centres undefined): the normalized growth is 0.988 (S. cerevisiae deletion strains, locus YAL013W, strain DEP1, hits give low values); 1.01 (S. cerevisiae deletion strains, locus YBR229C, strain ROT2, hits give low values); 0.87 (active) (S. cerevisiae deletion strains, locus YCL061C, strain MRC1, hits give low values); 0.976 (S. cerevisiae deletion strains, locus YDL101C, strain DUN1, hits give low values); 0.912 (S. cerevisiae deletion strains, locus YDR150W, strain NUM1, hits give low values); 0.999 (S. cerevisiae deletion strains, locus YEL061C, strain CIN8, hits give low values). The normalized growth was 0.968 under setting [1]; 0.969 (S. cerevisiae deletion strains, locus YHR030C, strain SLT2, hits give low values); 1.02 (S. cerevisiae deletion strains, locus YHR087W, strain rtc3, hits give low values); 0.92 (active) (S. cerevisiae deletion strains, locus YJL187C, strain SWE1, hits give low values); 0.877 (active) (S. cerevisiae deletion strains, locus YJR043C, strain POL32, hits give low values); 1 under setting [2]. Moreover, the normalized growth was 1.03 (S. cerevisiae deletion strains, locus YKL190W, strain CNB1, hits give low values); 0.74 (active) (S. cerevisiae deletion strains, locus YLR039C, strain RIC1, hits give low values); 1.04 (S. cerevisiae deletion strains, locus YLR058C, strain SHM2 (second series), hits give low values); 1.03 (S. cerevisiae deletion strains, locus YLR085C, strain ARP6, hits give low values); 0.625 (active) (S. cerevisiae deletion strains, locus YLR262C, strain YPT6, hits give low values); 0.98 (S. cerevisiae deletion strains, locus YML094W, strain GIM5, hits give low values). The normalized growth is, setting by setting: (S. cerevisiae deletion strains, locus YMR219W, strain ESC1, hits give low values) 1; (S. cerevisiae deletion strains, locus YMR263W, strain SAP30, hits give low values) 0.992; under setting [3], 1.05; (S. cerevisiae deletion strains, locus YNL153C, strain GIM3, hits give low values) 0.905 (active); (S. cerevisiae deletion strains, locus YNL298W, strain CLA4 (second series), hits give low values) 0.945; under setting [4], 1.08 [resistant] (active). The normalized growth is, setting by setting: (S. cerevisiae deletion strains, locus YNR030W, strain Alg12, hits give low values) 0.963; under setting [5], 0.98; under setting [6], 0.962; (S. cerevisiae deletion strains, locus YPR135W, strain CTF4, hits give low values) 0.832; (S. cerevisiae strains, strain wild type, hits give low values) 1.02.

For the origin of these results see PubChem BioAssay AID1159580 (chemical genetic matrix, 2015).
